# Experimental data from PubChem BioAssay (NCATS).
# Several values for one entry are separate records, joined by “and”; a condition that tells them apart may be missing. Equal entries are not always repeated. Inconclusive results are not listed. A call without a number means that no potency is given here. Unmarked numbers belong to inactive results. Activity calls are given as the source filed them. Calls follow the shape of the dose curve; as a rule, active = well fitted curve in the direction sought with a large enough effect; inconclusive = small, poorly fitted or top-dose-only effect, or another doubt; inactive = no such curve, though single readings can be large; an effect the other way counts as inactive or inconclusive.
# Legend:
# [1] = qHTS assay to identify small molecule inhibitors of chordoma cells - UCH-1 (AID 1259355); also: nearly all actives have a fitted effect of over 55% in size; also: potency is read from the fitted curve at half-maximal effect; series mostly up to about 46 µM
# Outline: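 Screening used approved and investigational drugs in 15-point titration against 800 seeded cells per well. A fixed combination of auranofin with camptothecin, doxorubicin, rubitecan and topotecan followed compound addition, and growth was scored by CellTiter-Glo after 48hr.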
# [2] = qHTS assay to identify small molecule inhibitors of chordoma cells - UCH-2 (AID 1259356); also: potency is read from the fitted curve at half-maximal effect
# [3] = P-glycoprotein substrates identified in KB-8-5-11 adenocarcinoma cell line, qHTS therapeutic library screen (AID 1346987); details: outcome: dose series up to 44.5 µM unless noted; also: nearly all actives have a fitted effect of over 65% in size; also: potency is read from the fitted curve at half-maximal effect
# Outline: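 Luminescence from CellTiter-Glo, read 5 min after addition, quantified survival of KB-8-5-11 (P-gp-overexpressing) cells exposed to compounds for 72 h. AC50 was derived from concentration-response curves.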
# [4] = qHTS Assay for Identifying Gametocytocidal Compounds (AID 743244);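 also: actives lower the fluorescent signal which means gametocytes are killed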; details: P. falciparum 3D7 stage III-V gametocytes, alamarBlue, 72 h; max response: hits give low values
# Outline: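 Compounds are pinned into medium, gametocytes (stage III–V, 3D7, 20,000 cells/well) added, and plates held 72 h at 37 °C in 5% CO2. AlamarBlue follows for 24 h before fluorescence reading.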
# [5] = P-glycoprotein substrates identified in KB-3-1 adenocarcinoma cell line, qHTS therapeutic library screen (AID 1346986); details: KB-3-1 parental cells viability, CellTiter-Glo, 72 h; also: nearly all actives have a fitted effect of over 60% in size
# Description: The ATP-binding cassette transporters P-glycoprotein (P-gp) is known to limit brain penetration of many chemotherapy drugs. […] We used the CellTiter-Glo viability assay to test library compounds against the parental KB-3-1 human cervical adenocarcinoma cell line and the colchicine-selected sub-line KB-8-5-11 that over-expresses P-gp. KB-8-5-11 cells were also tested in the presence of a P-gp inhibitor (tariquidar) to assess reversability of transporter-mediated resistance. Of the tested compounds, a total of 90 P-gp substrates were identified including 55 newly identified P-gp substrates. Substrates were confirmed using an orthogonal killing assay against HEK-293 cells transfected with P-gp. As exemplars, we confirmed that AT7159 (cyclin-dependent kinase inhibitor); AT9283, (Janus kinase 2/3 inhibitor); ispinesib (kinesin spindle protein inhibitor); gedatolisib (PKI-587, phosphoinositide 3-kinase/mammalian target of rampamycin inhibitor); GSK-690693 (AKT inhibitor); and KW-2478 (heat shock protein 90 inhibitor) were substrates , and direct ATPase stimulation was assessed. […]
# All cell lines were plated into 1536-well plates at 500 cells/well in 5 uL media. […] CellTiter-Glo reagent (Promega) was dispensed into the wells, incubated for 5 min and luminescence was read on a ViewLux instrument (Perkin-Elmer). […]
structure (smiles),measurement,setting,value
Cc1cc(-c2ccc(N=Nc3c(S(=O)(=O)O)cc4cc(S(=O)(=O)O)cc(N)c4c3O)c(C)c2)ccc1N=Nc1c(S(=O)(=O)O)cc2cc(S(=O)(=O)O)cc(N)c2c1O,Potency,[1],11.2 µM (active)
same,Potency,[2],8.2 µM (active)
same,Potency,[3],9.2 µM (active)
CC[C@@H](C(=O)[C@@H](C)[C@@H](O)[C@H](C)[C@@H]1O[C@@H]([C@@H](CC)C(=O)O)CC[C@@H]1C)[C@H]1O[C@]2(C=C[C@@H](O)[C@]3(CC[C@@](C)([C@H]4CC[C@](O)(CC)[C@H](C)O4)O3)O2)[C@H](C)C[C@@H]1C,Potency,[1],11.2 µM (active)
same,Potency,[2],inactive
C=C1CC[C@H](O)CC1=C/C=C1\CCC[C@]2(C)[C@@H]([C@H](C)CC[C@@H](O)C(C)(C)O)CC[C@@H]12,Potency,[1],inactive
same,Potency,[2],inactive
CS(=O)(=O)OCC(O)C(O)COS(C)(=O)=O (stereo not drawn),Potency,[1],inactive
same,Potency,[2],inactive
same,Potency,[3],inactive
C[C@@H]1C[C@H]2[C@@H]3C[C@H](F)C4=CC(=O)C=C[C@]4(C)[C@@]3(Cl)[C@@H](O)C[C@]2(C)[C@H]1C(=O)COC(=O)C(C)(C)C,Potency,[1],inactive
same,Potency,[2],inactive
same,Potency,[3],inactive
CC(C)[C@@H](C)/C=C/[C@@H](C)[C@H]1CC[C@H]2/C(=C/C=C3\C[C@@H](O)CC[C@@H]3C)CCC[C@]12C,Potency,[1],inactive
same,Potency,[2],inactive
same,Potency,[3],inactive
COc1ccc2c(c1)N(C[C@H](C)CN(C)C)c1ccccc1S2,Potency,[1],inactive
same,Potency,[2],inactive
CNC(=O)OCc1cccc(COC(=O)NC)n1,Potency,[1],inactive
same,Potency,[2],inactive
same,Potency,[3],inactive
S=C1SCN(Cc2ccccc2)CN1Cc1ccccc1,Potency,[1],inactive
same,Potency,[2],inactive
CN(C)CCC(O)(c1ccccc1)c1ccccc1Cl (stereo not drawn),Potency,[1],inactive
same,Potency,[2],inactive
NC(=S)N=Nc1ccc(NN=C(N)N)cc1,Potency,[1],inactive
same,Potency,[2],inactive
Oc1cc(O)cc(O)c1,Potency,[1],inactive
same,Potency,[2],inactive
same,Potency,[3],inactive
CCN(CC)CCCC(C)Nc1cc(/C=C/c2ccccc2Cl)nc2cc(Cl)ccc12 (stereo not drawn),Potency,[1],inactive
same,Potency,[2],inactive
CCSc1ccc2c(c1)N(CCCN1CCN(C)CC1)c1ccccc1S2,Potency,[1],inactive
same,Potency,[2],inactive
CN[C@@H]1[C@H](O[C@H]2[C@H](O[C@H]3[C@H](O)[C@@H](O)[C@H](N=C(N)N)[C@@H](O)[C@@H]3N=C(N)N)O[C@@H](C)[C@]2(O)C=O)O[C@@H](CO)[C@H](O)[C@H]1O,max response,[4],14.8%
same,Potency,[1],inactive
same,Potency,[2],inactive
same,outcome,[5],inactive
same,outcome,[3],inactive [setting not given]
CC(C)N1CCN(c2ccc(OC[C@H]3CO[C@](Cn4cncn4)(c4ccc(Cl)cc4Cl)O3)cc2)CC1,Potency,[1],inactive
same,Potency,[2],inactive
CCOC(=O)C1=C(COCCN)NC(C)=C(C(=O)OC)C1c1ccccc1Cl (stereo not drawn),Potency,[1],inactive
same,Potency,[2],inactive
CO/N=C(\C(=O)N[C@@H]1C(=O)N2C(C(=O)[O-])=C(C[n+]3ccc(N)n3CCO)CS[C@H]12)c1csc(N)n1,Potency,[1],inactive
same,Potency,[2],inactive
same,Potency,[3],inactive
CC[C@@]1([C@@H]2O[C@@H]([C@H]3O[C@@](O)(CO)[C@H](C)C[C@@H]3C)C[C@@H]2C)CC[C@H]([C@]2(C)CC[C@]3(C[C@H](O)[C@@H](C)[C@@H]([C@@H](C)[C@@H](OC)[C@H](C)C(=O)O)O3)O2)O1 (stereo in doubt),Potency,[1],1.26 µM (active)
same,Potency,[2],inactive
same,Potency,[3],6.51 µM (active) and 5.8 µM (active)
CO[C@H]1C[C@@H]2CC[C@@H](C)[C@@](O)(O2)C(=O)C(=O)N2CCCC[C@H]2C(=O)O[C@H]([C@H](C)C[C@@H]2CC[C@@H](OC(=O)C(C)(CO)CO)[C@H](OC)C2)CC(=O)[C@H](C)/C=C(\C)[C@@H](O)[C@@H](OC)C(=O)[C@H](C)C[C@H](C)/C=C/C=C/C=C/1C,Potency,[1],inactive
same,Potency,[2],inactive
Cn1c(O)c(N=NC(N)=S)c2ccccc21,Potency,[1],inactive
same,Potency,[2],inactive
Cc1cccc(C)c1NC(=O)C1CCCCN1C (stereo not drawn),Potency,[1],inactive
same,Potency,[2],inactive
same,Potency,[3],inactive
CC(C)(C)NC[C@H](O)COc1ccccc1C1CCCC1,Potency,[1],inactive
same,Potency,[2],inactive
COC(=O)[C@H]1[C@H]2C[C@@H]3c4[nH]c5cc(OC)ccc5c4CCN3C[C@H]2C[C@H](OC)[C@@H]1OC,Potency,[1],inactive
same,Potency,[2],inactive
CC(C)C[C@H](NC(=O)[C@@H](COC(C)(C)C)NC(=O)[C@H](Cc1ccc(O)cc1)NC(=O)[C@H](CO)NC(=O)[C@H](Cc1c[nH]c2ccccc12)NC(=O)[C@H](Cc1cnc[nH]1)NC(=O)[C@@H]1CCC(=O)N1)C(=O)N[C@@H](CCCN=C(N)N)C(=O)N1CCC[C@H]1C(=O)NNC(N)=O,Potency,[1],inactive
same,Potency,[2],inactive
same,Potency,[3],inactive
